This is an account of results in PubChem BioAssay (EPA / NIEHS).

For orientation: AC50 means the concentration at which the activity in the assay is half-maximal.

SMILES strings stand for the structures. Inconclusive results are not listed. Active and inactive are the calls of the source. How the source made its calls: active means hit-call score of the fitted dose curve at least 0.9, where 1 is the maximum; inconclusive means response in the unintended direction; inactive means score below 0.9.

Sequence of mouse Estrogen Receptor alpha (Era), Esr1 (gene 13982) (P19785 whole entry, looked up): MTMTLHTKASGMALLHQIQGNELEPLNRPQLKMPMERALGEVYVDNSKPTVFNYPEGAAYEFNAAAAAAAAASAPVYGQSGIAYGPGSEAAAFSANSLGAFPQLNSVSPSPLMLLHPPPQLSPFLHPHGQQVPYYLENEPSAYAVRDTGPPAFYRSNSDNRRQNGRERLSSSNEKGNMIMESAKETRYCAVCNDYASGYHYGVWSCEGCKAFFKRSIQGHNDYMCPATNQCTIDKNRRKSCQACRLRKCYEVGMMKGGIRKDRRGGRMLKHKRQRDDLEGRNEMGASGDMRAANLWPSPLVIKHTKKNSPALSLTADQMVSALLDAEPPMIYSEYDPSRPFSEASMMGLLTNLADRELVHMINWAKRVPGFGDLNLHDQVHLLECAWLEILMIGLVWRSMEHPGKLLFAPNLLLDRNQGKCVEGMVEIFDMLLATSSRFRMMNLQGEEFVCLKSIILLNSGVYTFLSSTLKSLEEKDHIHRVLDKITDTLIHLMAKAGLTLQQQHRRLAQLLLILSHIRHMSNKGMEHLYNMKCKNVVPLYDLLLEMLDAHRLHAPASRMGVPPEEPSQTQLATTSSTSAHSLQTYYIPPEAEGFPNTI

The target in this assay is mouse Estrogen Receptor alpha (Era), Esr1 (gene 13982) (UniProt P19785). Description: NVS_NR_mERa: NovaScreen (NVS) Nuclear Receptor Binding Assay for mouse Estrogen Receptor alpha (Era) (AID 2283378). The protocol:
NVS_NR_mERa is a biochemical, single-readout assay that uses extracted gene-proteins in a cell-free assay. Measurements were taken 18 hours after chemical dosing in a 96-well plate.NVS_NR_mERa is one of one assay component(s) measured or calculated from the NVS_NR_mERa assay. It is designed to make measurements of radioligand binding, a form of binding reporter, as detected with scintillation counting signals by Filter-based radiodetection technology.Data from the assay component NVS_NR_mERa was analyzed into 1 assay endpoint. This assay endpoint, NVS_NR_mERa, was analyzed in the positive analysis fitting direction relative to DMSO as the negative control and baseline of activity. Using a type of binding reporter, loss-of-signal activity can be used to understand changes in the binding as they relate to the gene Esr1. Furthermore, this assay endpoint can be referred to as a primary readout, because the performed assay has only produced 1 assay endpoint. To generalize the intended target to other relatable targets, this assay endpoint is annotated to the nuclear receptor intended target family, where the subfamily is steroidal.
Binding assays used specific radioligands (tritiated, iodinated) with non-radioactive competitive displacement ligands in agonist or antagonist protocols (as indicated) and various reference compounds and inhibitors to titrate specific binding to receptors and transporters. Most enzyme assays (CYPs, kinases, phosphatases, proteases, HDACs) used recombinant protein and specific substrates (fluorescence mostly, some colorimetric and radioactive) and inhibitors, followed by a biochemical separation of substrate and product. All assays for the biochemical HTS were initially run in duplicate at a single concentration (10 uM for CYP450 assays and 25 uM for all others). […] Each assay was run with positive and negative controls, and concurrent controls on every plate. The follow-up (secondary) screen tested active chemical-pairs in concentration series, as well as a few additional assays not tested in the primary screen, some selected negative inactives, and several cases re-run in the concentration series for confirmatory purposes.
With `CCCCCCC(C)O` (stereo not given), the result was inactive. In the case of `CCC(C)(C)c1cc(O)c(C(C)(C)CC)cc1O`, the compound was classed as inactive. Consider `FC(F)(F)c1ccc(Cl)c(Cl)c1`, for which the outcome was inactive.

As for `CN1CCc2cccc3c2[C@H]1Cc1ccc(O)c(O)c1-3`, the AC50 is 0.309 µM (active). `CCCCCC(=O)O[C@]1(C(C)=O)CC[C@H]2[C@@H]3CCC4=CC(=O)CC[C@]4(C)[C@H]3CC[C@@]21C`: the compound was classed as inactive. As for `CCC(C)(C)C1CCC(=O)CC1`, the call was inactive.

With `CCCCCCOc1ccc(O)cc1`, the half-maximal activity concentration (AC50) is 0.174 µM (active). For `CCCCCCCCCCCCOCCOS(=O)(=O)O`, the AC50 was 29.4 µM (active). Regarding `CC/C=C\CCOC(C)OCC` (stereo not given), the call was inactive. Take `COC(=O)C(C)Oc1ccc(Oc2ncc(C(F)(F)F)cc2Cl)cc1` (stereo not given): the concentration at half-maximal activity (AC50) was 0.164 µM (active). `Cc1cccc(O)c1`: the result was inactive.

In the case of `CN(C)CCC=C1c2ccccc2CCc2ccccc21`, the outcome was inactive.

With `CC(=O)C1C(=O)C=C(C)OC1=O` (stereo not given), the call was inactive.

On to `COc1ccccc1O`, for which the compound was called inactive. On to `CCCCCCCCCOS(=O)(=O)O`, for which the AC50 was 12.7 µM (active). On to `CC12CCC(C1)C(C)(C)C2O` (stereo not given), for which the call was inactive.

For `O=S1(=O)CC(Cl)(Cl)C(Cl)(Cl)C1`, the call was inactive. Take `CCOCC(C)O` (stereo not given): the half-maximal activity concentration (AC50) was 35 µM (active). Consider `CC(C)(C)c1ccc(S)cc1`, for which the AC50 is 10.6 µM (active). In the case of `CC(=O)CC(=O)N(C)C`, the result was inactive. `O=C1OC2(c3ccc(O)cc3Oc3cc(O)ccc32)c2ccccc21`: the half-maximal activity concentration (AC50) was 25 µM (active).

As for `CCc1cccc(O)c1`, the compound was classed as inactive. `CCCCCCCCOC(=O)c1ccc(O)cc1`: the half-maximal activity concentration (AC50) was 1.72 µM (active). For the compound `CCNC(=S)NCC`, the call was inactive. Consider `CC(O)CN` (stereo not given), for which the AC50 was 6.65 µM (active).
